Shown are actives, neighbours in structure and some others; about 9.4% of the full set was active somewhere.
ELG1 repair inh = blocks ELG1-dependent DNA repair in HEK293T cells. HEK293T ELG1-luciferase reporter, luminescence, 16 h; DNA damage induced by 5-fluorouridine. Potency, µM (top dose mostly 46.1 µM), hits mostly inhibitors. 330,000 compounds, 2.3% hits. AID 504467; further: nearly all actives have a fitted effect of over 55% in size
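DMSO vehicle served as the neutral condition. Each well held 2,000 cells given 5-fluorouridine plus compound; after 16 hr at 37 °C/5% CO2, ONE-Glo was added and luciferase measured 30 min later.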
ELG1 genotoxic = induces genotoxicity in HEK293T cells with luciferase-tagged ELG1; HEK293T ELG1-luciferase reporter, luminescence, 16 h; Potency, µM (top dose mostly 46 µM), hits mostly activators; 330,000 compounds, 1.3% hits; further: nearly all actives have a fitted effect of over 60% in size
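HEK293T cells expressing luciferase-tagged ELG1 were exposed to compound or DMSO vehicle for 16 hr at 37 °C and 5% CO2. Luciferase activity was then measured with ONE-Glo after 30 min at room temperature.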
SMN2 splice up = increases expression of the SMN2 splice variant. HEK293 SMN2-luciferase splicing reporter, luminescence, 30-36 h. 210,000 compounds, 2.8% hits. Potency, µM (series often up to 46.1 µM), most hits filed as activators. AID 1458; further: nearly all actives have a fitted effect of over 55% in size
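HEK293 cells carry an SMN2 minigene-luciferase reporter in which exon 7 inclusion puts luciferase in frame. Cells were seeded at 2000 cells/well, attached for 10-12 hours, then exposed to compounds for 30-36 hours at 37C before ONE-Glo luminescence.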
NPC1 prom act = activators of NPC1 promoter; 320,000 compounds, 2.4% hits; Huh7 NPC1 promoter luciferase reporter, 24 h; Potency, µM (series often up to 9.22 µM), actives largely listed as activators; further: nearly all actives have a fitted effect of over 60% in size
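Cells: Huh7 expressing luciferase under the NPC1 promoter, 1500/well. Seeded 2 h, compound added, incubated 24 h at 37 °C. Luciferase reagent, 10 min ambient, then luminescence.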
FLuc counter = firefly luciferase modulation, counter-screen for miR-21 project; purified FLuc, Km substrates, luminescence inhibition; Potency, µM (doses to about 57.5 µM), most hits filed as inhibitors; AID 588342; 360,000 compounds, 6.9% hits; further: nearly all actives have a fitted effect of over 55% in size
Target sequence (P08659 whole entry, looked up): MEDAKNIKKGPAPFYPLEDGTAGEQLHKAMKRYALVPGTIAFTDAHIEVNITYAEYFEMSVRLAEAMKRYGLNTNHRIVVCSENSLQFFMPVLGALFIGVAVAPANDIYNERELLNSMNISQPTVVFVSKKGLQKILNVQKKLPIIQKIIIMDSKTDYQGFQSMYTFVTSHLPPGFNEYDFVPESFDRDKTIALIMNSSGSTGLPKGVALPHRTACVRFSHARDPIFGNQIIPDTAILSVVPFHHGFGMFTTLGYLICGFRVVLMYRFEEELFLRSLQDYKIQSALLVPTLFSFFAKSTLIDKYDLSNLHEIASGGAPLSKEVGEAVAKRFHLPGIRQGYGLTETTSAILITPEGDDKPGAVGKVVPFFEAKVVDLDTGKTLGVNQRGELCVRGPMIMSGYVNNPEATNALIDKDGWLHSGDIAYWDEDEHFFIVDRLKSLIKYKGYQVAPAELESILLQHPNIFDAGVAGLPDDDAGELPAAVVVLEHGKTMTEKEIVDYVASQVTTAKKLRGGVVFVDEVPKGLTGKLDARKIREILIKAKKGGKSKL
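Biochemical qHTS of compounds, final roughly 60 µM downward over six points, against 10 nM purified firefly luciferase using Km concentrations of substrates (10 uM D-luciferin, 10 uM ATP) in Tris acetate pH 7.5 buffer; luminescence output.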
Rab9 promoter act = activators of Rab9 promoter | AID 485297 | 320,000 compounds, 2.8% hits | Huh7 Rab9 promoter-luciferase reporter, luminescence, 24 h | Potency, µM (highest dose often 9.22 µM), hits mostly activators; further: nearly all actives have a fitted effect of over 60% in size
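Promoter activation is measured as luciferase luminescence in Huh7 cells stably transfected with a Rab9 promoter–luciferase construct, following 24 h compound exposure at 37 °C and 10 min reagent incubation at ambient temperature.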
Each line names hits and unclear results; the compound was inactive in the other large screens. The call rests on the fitted dose curve; in most records, active means well fitted curve in the direction sought with a large enough effect; inconclusive means small, poorly fitted or top-dose-only effect, or another doubt; inactive means no such curve, though single readings can be large; an effect the other way counts as inactive or inconclusive.

O=C(Nc1ccc(Nc2ccccc2)cc1)Nc1ccccc1Cl	ELG1 repair inh inconclusive, ELG1 genotoxic inconclusive, NPC1 prom act inconclusive, FLuc counter 11µM, Rab9 promoter act inconclusive (no result: SMN2 splice up)
CCOC(=O)c1c(C)oc2nc(C)nc(NCC3CCN(Cc4ccc(Cl)cc4)CC3)c12	none (no result: ELG1 repair inh, ELG1 genotoxic, SMN2 splice up, NPC1 prom act, Rab9 promoter act)
Nn1c(SCc2ccc([N+](=O)[O-])cc2)nc2ccccc2c1=O	none (no result: SMN2 splice up)
CC(Nc1ncnc2c1cnn2-c1cccc(Cl)c1)c1ccccc1 (configuration not stated)	FLuc counter 24µM (no result: ELG1 repair inh, ELG1 genotoxic, SMN2 splice up, NPC1 prom act, Rab9 promoter act)
O=C(NCc1ccc(F)cc1)c1cc(-c2ccc(Cl)cc2)n[nH]1	none (no result: ELG1 repair inh, ELG1 genotoxic, SMN2 splice up, NPC1 prom act, Rab9 promoter act)
CCc1ccc(NC(=O)CN2C(=O)C(c3ccc(F)cc3)=NC2(C)C)cc1	none (no result: ELG1 repair inh, ELG1 genotoxic, NPC1 prom act, Rab9 promoter act)
CCOC(=O)C1=C(C)N(c2ccc(OC)cc2)C(=O)/C1=C\c1ccc(O)c(OCC)c1	none (no result: SMN2 splice up)
CCC(=O)Nc1ccccc1C(=O)OCC(=O)c1ccc2ccccc2c1	FLuc counter 15.1µM
Cc1ccc(S(=O)(=O)c2nc(-c3ccccc3Cl)oc2N(C)C)cc1	ELG1 repair inh inconclusive, ELG1 genotoxic inconclusive, FLuc counter 15µM (no result: SMN2 splice up)
Cc1nc2ccccc2n1CCCOc1ccccc1	ELG1 repair inh inconclusive, FLuc counter 11µM
Cc1cc(C(=O)Nc2ccc3c(c2)OCCO3)c(C)o1	ELG1 repair inh inconclusive, ELG1 genotoxic 4.6µM, SMN2 splice up 11µM, NPC1 prom act inconclusive, FLuc counter 7.6µM, Rab9 promoter act 3.2µM
COc1ccc(/C=N/Nc2ncnc3c2[nH]c2ccccc23)c(OC)c1OC	SMN2 splice up inconclusive
CCC(C)(C)c1ccc(OC(=O)c2cccnc2Cl)cc1	ELG1 genotoxic inconclusive, FLuc counter 4.8µM (no result: SMN2 splice up)
C=CCn1c(SCC(=O)NC(=O)c2cccc([N+](=O)[O-])c2)nnc1-c1ccccc1	none
CCOc1ccc(C(=O)NCC(c2ccc3c(c2)OCO3)N2CCN(C)CC2)cc1 (configuration not stated)	none (no result: ELG1 repair inh, ELG1 genotoxic, SMN2 splice up, NPC1 prom act, Rab9 promoter act)
C[C@H](CO)N1C[C@H](C)[C@@H](CN(C)S(=O)(=O)c2ccccc2)Oc2ccc(NS(=O)(=O)c3ccccc3)cc2C1=O	ELG1 repair inh 23µM (no result: SMN2 splice up, NPC1 prom act, FLuc counter, Rab9 promoter act)
CSc1ccccc1NC(=O)Nc1ccccc1	ELG1 repair inh inconclusive, ELG1 genotoxic inconclusive, FLuc counter inconclusive
COCC(C)Nc1ncnc2c1cnn2-c1cccc(Cl)c1 (configuration not stated)	FLuc counter 13µM (no result: ELG1 repair inh, ELG1 genotoxic, SMN2 splice up, NPC1 prom act, Rab9 promoter act)
CCc1cccc(NC(=O)CSC2=Nc3ccccc3N=C(c3ccc(F)cc3)C2)c1	none (no result: ELG1 repair inh, ELG1 genotoxic, SMN2 splice up, NPC1 prom act, Rab9 promoter act)
CC(=O)Nc1sc2c(c1C(N)=O)CCCC2	none
COCC(=O)N1CCC[C@@]2(CCN(C(=O)Nc3ccc(OC)cc3)C2)C1	none (no result: ELG1 repair inh, ELG1 genotoxic, NPC1 prom act, FLuc counter, Rab9 promoter act)
c1ccc(-c2cn3nc4c(nc3n2)CCCC4)cc1	ELG1 repair inh inconclusive, ELG1 genotoxic 0.13µM, SMN2 splice up 0.5µM, NPC1 prom act 0.11µM, FLuc counter 0.3µM, Rab9 promoter act 0.13µM
Cc1cc(/C=N/NC(=O)COc2cccc3cccnc23)c(C)n1-c1ccc(O)cc1	SMN2 splice up inconclusive, FLuc counter 3.4µM
Cc1cc(C(=O)N/N=C2\CC(=O)c3ccccc32)c(C)n1-c1ccccc1	ELG1 repair inh inconclusive, ELG1 genotoxic inconclusive, SMN2 splice up 10µM, NPC1 prom act inconclusive, FLuc counter 2.7µM, Rab9 promoter act 3.5µM
CCc1sc(C(=O)N2CCc3ccccc32)cc1C	ELG1 repair inh inconclusive, ELG1 genotoxic 1.83µM, SMN2 splice up 8.91µM, NPC1 prom act 1.12µM, FLuc counter 1.9µM, Rab9 promoter act 0.355µM
CC(C)n1ncc2c(C(=O)N3CCN(Cc4ccc(Br)s4)CC3)cc(C3CC3)nc21	ELG1 repair inh inconclusive (no result: SMN2 splice up)
O=C(N/N=C/c1ccccc1OCC(=O)N1CCCC1)C(=O)Nc1ccccc1F	ELG1 repair inh inconclusive, FLuc counter 9.5µM
COc1ccc2c(c1)CCc1c(C(=O)NCc3ccco3)noc1-2	ELG1 repair inh inconclusive, ELG1 genotoxic inconclusive, SMN2 splice up 7.08µM, NPC1 prom act 3.55µM, FLuc counter 7.57µM, Rab9 promoter act 1.58µM
O=C(/C=C/c1ccco1)Nc1nc(-c2ccc(F)c(F)c2)cs1	ELG1 repair inh inconclusive, FLuc counter inconclusive (no result: SMN2 splice up)
COc1ccccc1N(C(=O)c1snc(C(N)=O)c1N)C(C(=O)NCc1ccccc1)c1ccc(O)cc1 (configuration not stated)	none (no result: SMN2 splice up)
COc1cccc(/C=N/Nc2ncnc3c2[nH]c2ccc(C)cc23)c1OC	FLuc counter 1.51µM (no result: SMN2 splice up)
Cc1csc(NC(=O)/C=C/c2ccc(C)o2)n1	ELG1 repair inh inconclusive, SMN2 splice up 20µM, FLuc counter 11µM
